KAT2A inh = blocks human GCN5L2 histone acetyltransferase | Q92830 | GCN5L2 HAT assay, ThioGlo1 CoA-SH fluorescence | Potency, µM (top dose mostly 58.9 µM), for the others: at the highest dose activity change, negative = inhibition, usual class: inhibitors | 390,000 compounds, 0.21% hits
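Preincubate 20nM GCN5L2 with compound 15 min, RT → add 50uM ThioGlo1 + 75uM H3(1-25) + 70uM acetyl-CoA → read fluorescence 0 and 20 min. Primary qHTS; fluorescent artifacts likely.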
12-LOX inh = ALOX12 (human) lipoxygenase inhibition. P18054. purified 12hLO, xylenol orange hydroperoxide absorbance. Potency, µM (top dose mostly 108 µM), inactives show top-dose activity change, negative = inhibition, actives largely listed as inhibitors. 580,000 compounds, 1.1% hits
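Hydroperoxide product was detected by ferrous iron/xylenol orange as the 573 to 405 nm absorbance ratio. Arachidonic acid at 40 uM (final) was turned over for 30 min at room temperature by 150 nM human 12hLO, pH 7.0 Hepes buffer, after 15 min compound preincubation.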
VDR inh = blocks the human vitamin D receptor. AID 504847. VDR-SRC2-3 peptide fluorescence polarization, 2 h. P11473. 400,000 compounds, 0.93% hits. Potency, µM, for inactives: max response, negative = inhibition, usual class: inhibitors
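VDR–SRC2-3 interaction, FP format. Cmpds 23 nl via pintool, brief spin, 2 h ambient incubation.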
PLK1 PBD inh = PLK1 (human) polo-box domain binding inhibition; P53350; Plk1 PBD binding of FITC phosphopeptide, fluorescence polarization; Potency, µM, for inactives: max response, negative = inhibition, hits mostly inhibitors; 360,000 compounds, 2.8% hits; further: series mostly up to about 57 µM; nearly all actives have a fitted effect of over 65% in size
Target sequence (P53350 whole entry, looked up, the tested form may be a part): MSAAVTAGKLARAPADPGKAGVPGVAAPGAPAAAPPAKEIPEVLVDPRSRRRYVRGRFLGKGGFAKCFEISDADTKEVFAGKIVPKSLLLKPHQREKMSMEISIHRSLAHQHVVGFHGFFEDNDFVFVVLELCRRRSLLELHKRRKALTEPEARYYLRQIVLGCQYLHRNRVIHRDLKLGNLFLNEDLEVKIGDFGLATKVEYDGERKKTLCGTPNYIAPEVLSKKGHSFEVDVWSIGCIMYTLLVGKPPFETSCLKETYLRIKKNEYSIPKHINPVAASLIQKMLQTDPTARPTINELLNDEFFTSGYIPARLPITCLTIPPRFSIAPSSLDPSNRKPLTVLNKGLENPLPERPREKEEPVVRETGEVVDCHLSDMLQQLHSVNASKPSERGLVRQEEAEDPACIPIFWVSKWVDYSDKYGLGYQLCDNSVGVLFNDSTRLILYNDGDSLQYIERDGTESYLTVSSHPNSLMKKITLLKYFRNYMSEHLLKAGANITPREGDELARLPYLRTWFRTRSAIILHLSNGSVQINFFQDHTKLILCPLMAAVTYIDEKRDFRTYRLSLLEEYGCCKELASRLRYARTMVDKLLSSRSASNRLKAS
* marks the source's active call; other numbers are inactive results; ? = inconclusive; · = no result given; [ ] = remark or other dose. Rows were chosen to be rich in hits. Some 3% of all compounds tested hit in one or more screens of this group. The call rests on the fitted dose curve; in most records, active means well fitted curve in the direction sought with a large enough effect; inconclusive means small, poorly fitted or top-dose-only effect, or another doubt; inactive means no such curve, though single readings can be large; an effect the other way counts as inactive or inconclusive. On the % scale 0 is the no-effect control and ±100 the full control effect; potency means the concentration at half of the fitted maximal effect.

SMILES	KAT2A inh	12-LOX inh	VDR inh	PLK1 PBD inh
COc1ccc(OC)c(/C=N/NC(=O)c2cc(-c3ccc(C)o3)nc3ccccc23)c1	-3%	?	-14%	-6%
C=CCSC1=C(C#N)C(c2ccccc2OCC)C(C#N)C(=O)N1 (stereo unspecified)	-30%	?	-19%	27µM*
Brc1c(OCCOCCn2cncn2)ccc2ccccc12	-2%	0%	-6%	17µM*
O=c1nc(SCc2ccccc2Cl)nc(-c2ccc(Cl)cc2)[nH]1	-3%	?	-7%	?
CSc1cccc(NC(=S)NCCSc2ccc(Cl)cc2)c1	·	35µM*	·	·
CCN(Cc1ccncc1)S(=O)(=O)c1ccc(C(C)=O)cc1	-6%	-12%	?	19µM*
Fc1cccc(NC(=S)Nc2cccc3ccccc23)c1	-6%	?	-19%	-18%
COc1cc(/C=N/n2cnnc2)ccc1OC(=O)c1cccnc1	-4%	0%	?	7.5µM*
CNc1c(NS(=O)(=O)c2ccc(C)cc2)c(=O)oc2ccccc12	·	-7%	·	·
Cc1cc2oc(=O)cc(CSc3nnc(-c4cccs4)o3)c2cc1C(C)C	-6%	4%	-17%	24µM*
CCCc1c(OCCCCc2nn[nH]n2)ccc(C(C)=O)c1O	2%	8%	45µM*	-20%
Cc1cccn2cc(COc3cccc([N+](=O)[O-])c3)nc12	-2%	-16%	6%	-1%
C/C(=N\Nc1ccc(Cl)c(C(=O)O)c1)c1cc2ccccc2o1	-21%	0%	-19%	-14%
CCOC(=O)c1c(-c2cccc([N+](=O)[O-])c2)csc1NC(=O)CCCOc1ccccc1OC	-7%	181%	5%	30µM*
O=C(Oc1ccccc1)N1CCC[C@@]2(CCN(c3ccccc3)C2)C1	-1%	?	35µM*	·
Nc1nc2c(s1)C(c1ccc(Br)cc1)CC(=O)N2 (stereo unspecified)	·	27%	·	·
O=C(Nc1cc(Cl)ccc1Cl)c1cc([N+](=O)[O-])cc(Br)c1O	·	·	79µM*	·
CC(Oc1ccccc1)C(=O)Nc1cnc(-c2cccc(Cl)c2)nc1 (stereo unspecified)	·	-14%	·	·
COc1ccc(CNC(=O)CSc2nc3ccccc3nc2N2CCCC2)cc1	·	38%	·	·
CC(=O)Nc1sc(NC(=O)c2ccccc2)nc1-c1cccs1	-5%	-16%	-10%	-5%
CCN(C(=O)COC(=O)c1cc([N+](=O)[O-])ccc1N1CCCCC1)C1CCS(=O)(=O)C1 (stereo unspecified)	0%	-1%	-2%	-14%
O=C(NC(c1ccccc1)c1ccccc1)C12CC3CC(CC(O)(C3)C1)C2	·	12%	·	·
Oc1cccc(C=Nc2cccc3ccccc23)c1O	?	?	28µM*	-11%
NS(=O)(=O)c1ccc(N/N=C/c2ccc(O)cc2O)c([N+](=O)[O-])c1	1%	-2%	7%	-8%
Cc1onc(-c2ccccc2)c1C(=O)Nc1sc2c(c1C#N)CCC2	-17%	?	-11%	?
SMILES	KAT2A inh	12-LOX inh	VDR inh	PLK1 PBD inh
c1ccc(-c2csc(NC3CCCCC3)n2)cc1	-2%	?	-5%	-16%
Cc1ccc(C(=O)CSc2ccccn2)cc1	9%	?	79µM*	19µM*
O=c1nc2n(c3ccccc13)Cc1ccccc1-2	1%	·	·	·
COc1cccc(-c2n[nH]c(=S)n2Cc2ccco2)c1	6%	18µM*	?	?
CCCCCCCCCC[n+]1cccc2c3ccccc3ccc21	-11%	-20%	-27%	-6%
Cc1ccc(-c2nc(NCc3ccco3)n(C(=O)c3ccco3)n2)cc1	-5%	0%	-6%	-4%
c1ccc(CNc2ccnc(-c3cccnc3)n2)cc1	?	?	40µM*	·
O=C(c1cc(COc2c(F)cccc2F)on1)N1CCN(C2CCCCC2)CC1	-5%	1%	-4%	24µM*
CC(C)C(=O)N1CCN(CCNc2cc(=O)oc3ccccc23)CC1	·	-22%	·	·
CN(C)C(=O)C#Cc1ccccc1	-3%	19%	9%	-1%
Cn1cc(CNCC2(COc3ccc(C(F)(F)F)cn3)C[C@@H](O)[C@@H](O)C2)cn1 (stereo partly specified)	·	18µM*	·	·
COC(=O)c1cnc(N2CCCCC2C)c2ccccc12 (stereo unspecified)	·	-25%	·	·
S=C(NCCc1ccccc1)NC1CCCc2ccccc21 (stereo unspecified)	·	14µM*	·	·
CC(=O)c1cc(C#N)c(N2CCCC2)nc1C	0%	?	?	30µM*
CCN1C(=O)N[C@@H](CCc2ccccc2)C(C(C)=O)=C1C	·	8%	?	27µM*
CCOC(=O)C1CCN(S(=O)(=O)c2nc3nc(C)cc(C)n3n2)CC1	0%	-7%	-6%	30µM*
Cc1cccc(CN2CCc3ncc(C(=O)NCc4ccccc4)n3CC2)c1	·	49%[176 µM]	·	·
CCn1c(SCC(=O)NC(C)c2ccc3c(c2)CCCC3)nnc1C1CC1 (stereo unspecified)	·	11%	·	·
NS(=O)(=O)c1ccc(NC(=O)CN2C(=O)COc3ccc(Cl)cc32)cc1	0%	45µM*	5%	·
COc1ccc2nc(COC(=O)c3cccc([N+](=O)[O-])c3)c(C(C)=O)[n+]([O-])c2c1	7%	0%	2%	-12%
O=C(CSc1nc2nc[nH]c2c(=O)[nH]1)NCc1ccccc1	·	0.56µM*	·	·
Cc1cc(C#N)c(C)n1-c1cc(S(=O)(=O)N2CCOCC2)ccc1N1CCCC1	·	?	?	21µM*
CCc1ccc(N2CC(C(=O)N/N=C/c3ccccc3)CC2=O)cc1 (stereo unspecified)	·	-5%	?	27µM*
O=C1CCN(S(=O)(=O)c2ccccc2)CCCN(C(=O)CCCc2ccccc2)CCN1	·	41%	·	·
CSc1ccc(/C=N/Nc2ccc(F)cc2F)cc1	·	1.8µM*	·	·
SMILES	KAT2A inh	12-LOX inh	VDR inh	PLK1 PBD inh
COCCN1C(=O)N[C@@H](CCc2ccccc2)C(C(C)=O)=C1C	1%	·	0%	-8%
Cn1c(=O)c2c(ncn2CC(=O)OCc2ccc(C(C)(C)C)cc2)n(C)c1=O	·	46%	·	·
CCOC(=O)c1ccc(NC(=O)c2ccc(C)c(S(=O)(=O)N3CCOCC3)c2)cc1	?	-24%	-11%	27µM*
COC(=O)c1cc2occc2n1Cc1nc(-c2ccc(Cl)cc2)oc1C	1%	3%	?	30µM*
CCCCC1=CC2=CC(=O)C(C)(OC(=O)CCC(=O)OC)C(=O)C2=CO1 (stereo unspecified)	·	·	1%	·
Cc1noc(C)c1-c1ccc2ncnc(N3CCN(C)CC3)c2c1	-18%	-25%	?	·

Screens as filed in PubChem BioAssay.
